# KCNQ2 pot: potentiators of rat KCNQ2 potassium channel. O88943. CHO-K1 KCNQ2, FluxOR thallium flux fluorescence; active compounds read high. B-score at 10 µM. 310,000 compounds, 0.54% hits;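 active = fluorescence ratio B-score at least 3 SD of library B-scores, with initial fluorescence B-score within 3 of them, cut at about 5.3 in these data; same plate scores as AID 2156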;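 also: B-score of peak minus minimum over baseline fluorescence ratio after K+ and Tl+ stimulus; positive B-score means potentiation of KCNQ2 with more thallium influx and brighter signal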
# Target sequence (O88943 whole entry, looked up): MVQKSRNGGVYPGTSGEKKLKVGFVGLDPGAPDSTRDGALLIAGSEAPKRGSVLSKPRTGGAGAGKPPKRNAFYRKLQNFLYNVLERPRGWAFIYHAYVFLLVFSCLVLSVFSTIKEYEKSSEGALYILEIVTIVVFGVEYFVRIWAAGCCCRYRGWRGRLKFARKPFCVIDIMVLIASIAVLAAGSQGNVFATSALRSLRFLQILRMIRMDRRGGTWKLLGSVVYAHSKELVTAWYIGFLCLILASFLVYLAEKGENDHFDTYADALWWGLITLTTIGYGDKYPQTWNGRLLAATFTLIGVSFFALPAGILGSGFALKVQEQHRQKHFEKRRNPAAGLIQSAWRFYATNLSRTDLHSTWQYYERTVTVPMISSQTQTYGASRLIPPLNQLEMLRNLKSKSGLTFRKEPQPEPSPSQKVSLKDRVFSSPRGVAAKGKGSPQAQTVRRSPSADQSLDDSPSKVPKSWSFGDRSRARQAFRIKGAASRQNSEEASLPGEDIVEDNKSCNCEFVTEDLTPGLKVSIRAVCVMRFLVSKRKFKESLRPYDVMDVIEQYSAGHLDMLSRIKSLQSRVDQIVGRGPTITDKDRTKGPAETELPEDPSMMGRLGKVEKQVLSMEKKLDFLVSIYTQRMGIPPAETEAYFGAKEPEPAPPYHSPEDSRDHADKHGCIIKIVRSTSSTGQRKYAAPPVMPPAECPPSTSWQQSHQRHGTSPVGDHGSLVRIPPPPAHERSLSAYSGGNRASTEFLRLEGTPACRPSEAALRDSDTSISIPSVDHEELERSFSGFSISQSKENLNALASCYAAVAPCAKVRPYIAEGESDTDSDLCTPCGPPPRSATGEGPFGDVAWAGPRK
# KCNQ2 block: KCNQ2 (rat) channel inhibition | O88943 | CHO-K1 KCNQ2, FluxOR thallium flux, 20 min; active compounds read low | B-score at 10 µM | 310,000 compounds, 1.1% hits | AID 2156;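 active = fluorescence ratio B-score at most minus 3 library SDs, with starting brightness B-score within 2 library SDs, cut at about -5.5 in these data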
# Kir21 confirm: confirmation of mouse Kir2.1 potassium channel inhibitors | shares compounds with KCNQ2 pot | Kir2.1-expressing cells, FluxOR thallium flux fluorescence; active compounds read low | Tl flux remaining, % of negative control (active compounds read low), % at 10 µM | 2,300 compounds, 41% hits;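 active = Primary-screen hit whose thallium flux fell at least 3 control SD below untreated wells in both duplicates, with normal baseline fluorescence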;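 also: 0% = blank wells without stimulus and 100% = stimulated no-compound controls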
# HEK293 ctr: alters thallium flux in parental HEK293 cells, Kir2.1 counter-screen. FluxOR signal as % of negative control (100 = no effect), % at 10 µM. 2,300 compounds, 19% hits. FluxOR thallium flux fluorescence; 0% = unstimulated blank wells. AID 2105. shares compounds with KCNQ2 pot;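 active = dye signal at least 3 control SD above or below untreated wells in both duplicates, raw fluorescence within 3, either direction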;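 also: percent is based on the flux ratio of peak minus minimum fluorescence over baseline F0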
# CHO-K1 ctr: counter-screen for KCNQ2 potentiators: effect in parental CHO-K1 cells. shares compounds with KCNQ2 pot. FluxOR thallium flux fluorescence; zero = vehicle mean+3SD, 100% = vehicle-minus-blank window. activity increase over 3SD of controls, % at 10 µM. 1,200 compounds, 43% hits. AID 2282;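 active = signal rise of at least 3 SD above the untreated control mean, in both duplicate wells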;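 also: counter screen of KCNQ2 potentiator hits so any rise reflects channel-independent effects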
# KCNQ1 sel pot: selectivity of KCNQ2 potentiators: effect on human KCNQ1; shares compounds with KCNQ2 pot; CHO KCNQ1 stable, FluxOR thallium flux fluorescence; beyond 3SD, as % of vehicle-control signal; activation over 3SD threshold, % at 10 µM; 1,200 compounds, 28% hits;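 active = fluorescence ratio rise of at least 3 SD of vehicle wells above their mean, in both replicate wells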;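 also: 0% = vehicle mean plus 3 SD and 100% = vehicle minus unstimulated blank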
# KCNQ2 pot confirm: confirmation of rat KCNQ2 potassium channel potentiators. shares compounds with KCNQ2 pot. CHO-KCNQ2 cells, FluxOR thallium flux fluorescence. potentiation, less the hit threshold, % at 10 µM. 1,200 compounds, 68% hits;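 active = fluorescence ratio rising 3 SD or more over the vehicle control mean in both replicates, plus primary screen hit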;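 also: peak minus minimum thallium fluorescence divided by baseline after K/Tl stimulus; 0% = vehicle mean plus 3 SD and 100% = vehicle minus unstimulated blank difference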
# Kir21 spec: mouse Kir2.1 off-target activity of KCNQ2 potentiators; shares compounds with KCNQ2 pot; HEK293 Kir2.1, FluxOR thallium flux fluorescence; activity over 3SD threshold, % at 10 µM; 1,200 compounds, 2% hits;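 active = fluorescence ratio rise of at least 3 SD above the vehicle-control mean, seen in both replicates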;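 also: 0% = vehicle mean plus 3 SD and 100% = vehicle minus no-stimulus blank window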
# KCNQ2 W236L pot: KCNQ2 potentiators acting on retigabine-insensitive rat KCNQ2 W236L mutant; shares compounds with KCNQ2 pot; CHO KCNQ2-W236L, automated patch clamp current; current increase over 3SD of negative controls (%), active compounds read high, % at 25 µM; 940 compounds, 10% hits; AID 2558;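 active = current increase at least 3 SD of the untreated controls above them in both duplicate recordings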
# Numbers without * were called inactive; i = inactive; nt = no result given. Sampled rows, rich in hits. Any-hit rate of the full collection: about 1.6%.
SMILES,KCNQ2 pot,KCNQ2 block,Kir21 confirm,HEK293 ctr,others
Cc1ccc(NC(=O)CN(C)C(=O)c2cccc(Br)c2)cc1,nt,i,nt,nt,
O=C1NC(c2ccccc2)=C(c2nc3ccccc3s2)C(c2ccccc2)N1 (centres undefined),5.9*,i,i,i,CHO-K1 ctr=18*;KCNQ1 sel pot=-18;KCNQ2 pot confirm=8.2*;Kir21 spec=-19;KCNQ2 W236L pot=i
Cc1ccccc1C(=O)NC(=S)NCCC1=CCCCC1,0.92,i,nt,nt,
Cc1cc(C)c(C)c(N=Nc2nc3ccccc3n2C)c1C,nt,i,nt,nt,
O=C(Nc1scc(-c2ccc(Br)cc2)c1C(=O)O)c1ccccc1F,5.3*,i,i,186%*,CHO-K1 ctr=-10;KCNQ1 sel pot=-13;KCNQ2 pot confirm=34*;Kir21 spec=-28;KCNQ2 W236L pot=i
Cc1ccc(NC(=S)NNC(=O)C2CC2c2ccc(C)cc2)cc1 (centres undefined),nt,i,nt,nt,
CCCCn1c(N)c(N(CCOC)C(=O)c2c(-c3ccccc3)noc2C)c(=O)[nH]c1=O,1.1,i,nt,nt,
O=C1OC(c2ccccc2)=NC12CC2c1ccc(Cl)cc1 (centres undefined),nt,i,nt,nt,
COC(CNc1ncnc2c1cnn2C)OC,0.15,i,nt,nt,
O=[N+]([O-])c1ccc(S(=O)(=O)N2CCN=C2SCc2ccc(F)cc2)cc1,nt,i,nt,nt,
COc1ccccc1-n1c(CNC(=O)c2ccco2)n[nH]c1=S,0.16,i,nt,nt,
COc1ccc(S(=O)(=O)NC(N)=NCCc2ccccc2)cc1,0.68,i,nt,nt,
COc1cccc(Cl)c1NC(=O)N1CCc2c([nH]c3ccccc23)C1C(F)(F)F (centres undefined),0.3,i,nt,nt,
CC(C)CC(NC(=O)C1CCC(C)CC1)C(=O)NCc1ccco1 (centres undefined),nt,i,nt,nt,
CC/C(C)=N/Oc1nc(C)cc(C)n1,nt,i,nt,nt,
COCCn1c(-c2ccc(OC)cc2)c(-c2ccc(OC)cc2)oc1=O,nt,i,nt,nt,
O=C(COC(=O)C1CCN(S(=O)(=O)c2ccccc2C(F)(F)F)CC1)NCc1ccc(F)cc1,0.08,i,nt,nt,
CSc1ccc(-c2sc(Nc3ccccc3)n[n+]2-c2ccccc2)cc1,nt,i,nt,nt,
CC(C)n1cc(NC(=O)c2cc(-c3ccccc3)on2)cn1,12*,i,i,214%*,CHO-K1 ctr=14*;KCNQ1 sel pot=-11;KCNQ2 pot confirm=11*;Kir21 spec=-15;KCNQ2 W236L pot=i
CCC1(C)Cc2ccccc2-c2[nH]c(=S)[nH]c(=O)c21 (centres undefined),1.2,i,nt,nt,
S=c1nc[nH]c2c1cnn2-c1ccccc1,10*,i,i,162%*,CHO-K1 ctr=32*;KCNQ1 sel pot=-9;KCNQ2 pot confirm=2.7*;Kir21 spec=-37;KCNQ2 W236L pot=i
O=[N+]([O-])c1ccc(O)c2ncccc12,8.7*,i,i,i,CHO-K1 ctr=36*;KCNQ1 sel pot=-5;KCNQ2 pot confirm=34*;Kir21 spec=-26;KCNQ2 W236L pot=i
O=C(NC(=S)Nc1ccccc1Br)c1ccco1,9.5*,i,i,181%*,CHO-K1 ctr=4.9*;KCNQ1 sel pot=91*;KCNQ2 pot confirm=19*;Kir21 spec=-20;KCNQ2 W236L pot=i
O=c1c2cc(Br)ccc2nc(-c2ccc(Cl)cc2)n1O,17*,i,i,566%*,CHO-K1 ctr=-8;KCNQ1 sel pot=41*;KCNQ2 pot confirm=93*;Kir21 spec=15*;KCNQ2 W236L pot=i
CCC(C(=O)OCC(=O)NC(=O)c1ccccc1)c1ccccc1 (centres undefined),nt,i,nt,nt,
SMILES,KCNQ2 pot,KCNQ2 block,Kir21 confirm,HEK293 ctr,others
COc1ccccc1NC(=O)C1=C(C)Nc2ncnn2C1c1ccccc1C (centres undefined),0.97,i,nt,nt,
CN(C)Cc1c(O)ccc2oc(Cc3ccccc3)cc12,0.02,i,42%*,i,
S=C(NCc1ccccc1)Nc1nccs1,9*,i,i,i,CHO-K1 ctr=26*;KCNQ1 sel pot=-18;KCNQ2 pot confirm=-19;Kir21 spec=-37
CCn1c2ccccc2c2cc(NC(=O)C(C)Oc3ccccc3)ccc21 (centres undefined),nt,i,nt,nt,
CC(=C/c1ccccc1)/C=N/Nc1nc(N2CCCCC2)nc(N2CCCCC2)n1,nt,i,nt,nt,
COc1ccc(NC(=O)CSCC(=O)Nc2cc(Cl)ccc2N2CCOCC2)cc1,4.7,i,nt,nt,

# Screening data from PubChem.
